# Screening data: PubChem, Broad Institute
# MLL AF4-AF9 inh – MLL-AF4/AF9 protein interaction inhibition. AlphaScreen, biotin-AF4 peptide binding to FLAG-AF9. AID 651704. inhibition, % at 10 µM. 350,000 tested, 0.47% active;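 active means every replicate reaching a set inhibition limit, whatever the replicate mean, cut at about 25% in these data; inconclusive means mean inhibition reaches that limit but some replicates miss it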;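 further: 0% = plate neutral control median and 100% = total signal loss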
# dFosB act-1 – enhances mouse delta FosB homodimer DNA binding. P13346. purified delta FosB, TAMRA-CDK5 oligo fluorescence polarization; percent of positive-control signal above neutral wells. activation, % at 25 µM. 340,000 tested, 0.99% active. AID 493131;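 active means mean activation above about 17%, with every replicate also reaching it, limit read from the data, passing the limit was not always enough; inconclusive means only one of the two conditions met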
# RAD52 anneal inh – blocks human RAD52 DNA annealing; inhibition, % at 18.7 µM; AID 651710; P43351; recombinant RAD52 DNA annealing, FRET fluorescence; 360,000 tested, 0.46% active;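 active means every replicate showing at least 50% inhibition; inconclusive means mean inhibition at least 50% but not in every replicate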
# DENV2 CPE rescue – inhibitors of DENV2 cytopathic effect. DENV2-infected cells, cytopathic effect rescue, plate reader. CPE inhibition, % at 9.99 µM. 350,000 tested, 1.7% active. AID 651640; in the data active means CPE inhibition above about 20%, passing the limit was not always enough; inconclusive means no clear call, values can overlap the other calls; tested in BHK-21 cells;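 further: 0% = median of neutral control wells and 100% = median of positive control wells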
# GSIS activator – GLuc luminescence reporter in INS-1E cells, primary screen for activators of glucose-dependent secretion of insulin; activation, % at 16.6 µM; INS-1E GLuc reporter insulin secretion, 2-3 h; 370,000 tested, 0.61% active;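 active means lowest replicate activation of at least 40%, so every replicate reaches that level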;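 further: 0% = median of neutral control wells and 100% = median of IBMX positive control wells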
# RAD54 branch – blocks human RAD54 Holliday junction branch migration; 360,000 tested, 0.14% active; FAM/BHQ fluorescence; inhibition, % at 10.4 µM; Q92698;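 active means mean normalized replicate activity at least 40 and at least half of replicates scoring 40 or more; inconclusive means only one of the two criteria met; inactive means mean below 40 and under half of replicates reaching 40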;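 further: 0% = median of neutral control wells and 100% = median of positive control wells; inhibitors cause a drop in the FAM fluorescence signal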
# Target sequence (Q92698 whole entry, looked up): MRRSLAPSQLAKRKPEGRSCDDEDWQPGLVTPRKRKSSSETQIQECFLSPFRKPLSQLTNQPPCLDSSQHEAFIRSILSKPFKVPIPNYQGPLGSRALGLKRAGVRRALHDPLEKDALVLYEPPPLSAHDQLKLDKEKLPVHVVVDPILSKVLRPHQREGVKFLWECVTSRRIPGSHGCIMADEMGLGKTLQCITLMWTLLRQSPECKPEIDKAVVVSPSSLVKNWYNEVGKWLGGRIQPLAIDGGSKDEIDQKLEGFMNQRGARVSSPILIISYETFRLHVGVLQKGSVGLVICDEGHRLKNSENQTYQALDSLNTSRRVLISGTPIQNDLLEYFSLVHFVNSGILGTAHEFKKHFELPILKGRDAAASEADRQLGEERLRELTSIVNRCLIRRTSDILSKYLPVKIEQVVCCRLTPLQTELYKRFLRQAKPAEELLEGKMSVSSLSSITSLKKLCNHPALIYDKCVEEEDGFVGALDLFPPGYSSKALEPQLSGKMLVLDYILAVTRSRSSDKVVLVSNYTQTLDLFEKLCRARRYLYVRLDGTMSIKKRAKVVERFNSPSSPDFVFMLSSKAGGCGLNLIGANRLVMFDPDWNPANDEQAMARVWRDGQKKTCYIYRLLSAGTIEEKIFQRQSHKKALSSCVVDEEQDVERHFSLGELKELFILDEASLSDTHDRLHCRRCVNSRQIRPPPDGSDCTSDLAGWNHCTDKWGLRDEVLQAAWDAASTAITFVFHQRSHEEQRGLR
# dFosB act-2 – activators of mouse delta FosB homodimer DNA binding. shares compounds with dFosB act-1. purified delta FosB, TAMRA-CDK5 oligo fluorescence polarization; normalised: neutral wells 0, positive control 100. activation, % at 24.9 µM. 2,400 tested, under 10 active. AID 588690;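 active means highest replicate activation at or above 34% and every replicate reaching that threshold; inconclusive means meets only one of the two criteria; inactive means meets neither criterion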;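 further: higher polarization means more probe DNA bound by delta FosB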
# * = called active by the depositor; ? = inconclusive; · = no result shown. Sampled rows, rich in hits. Any-hit rate of the full collection: about 3.1%.
SMILES,MLL AF4-AF9 inh,dFosB act-1,RAD52 anneal inh,DENV2 CPE rescue,GSIS activator,RAD54 branch,dFosB act-2
Cc1noc(C)c1NC(=O)Nc1ccc2c(c1)C(=O)N([C@H](C)CO)C[C@H](C)[C@H](CN(C)S(=O)(=O)c1cn(C)cn1)O2,-2,·,-11,-1,17,0,·
CC(=O)Nc1ccc2nc(NC(=O)c3cccs3)sc2c1,-28,22*,2,1,0,-10,-2
C[C@H]1CN([C@@H](C)CO)C(=O)Cc2cc(NC(=O)CCN3CCOCC3)ccc2O[C@@H]1CN(C)Cc1ccc(Cl)c(Cl)c1,2,·,23,13,-16,4,·
CCc1ccc(NC(=O)NNC(=O)c2cc3ccccc3cc2O)cc1,-4,39*,2,6,18,-6,4
CCOc1ccc2nc(N(CCN(C)C)C(=O)/C=C/c3cccs3)sc2c1,·,32*,·,·,·,5,6
CN1CCN(C(=O)C[C@H]2CC[C@@H]3[C@H](COC[C@@H](O)CN3C(=O)C3CCOCC3)O2)CC1,-10,·,-28,-1,9,-3,·
Cc1ccc(S(=O)(=O)N(C)C[C@H]2Oc3ccc(NC(=O)CCN4CCOCC4)cc3CC(=O)N([C@H](C)CO)C[C@H]2C)cc1,0,·,0,0,1,1,·
CN1C(=O)c2cc(NC(=O)Nc3ccccc3)ccc2OC[C@H]2O[C@H](CC(=O)NC3CCC3)CC[C@@H]21,-1,·,-26,5,-6,-11,·
Cc1cc(C)c(NC(=O)CSc2nc3ncc(Br)cc3[nH]2)c(C)c1,0,30*,-26,2,8,-7,-1
NC(=O)CC(NC(=O)Cc1cccc2ccccc12)c1ccc(NCc2ccccc2)c([N+](=O)[O-])c1 (stereo not drawn),-2,47*,-13,·,16,-3,2
CCC(=O)N1[C@H](CO)[C@@H]2c3ccccc3N(C(=O)Nc3cccc(Cl)c3)C[C@@H]21,0,·,7,3,4,1,·
Cc1ccc(-c2nnc(NC3CCCCC3)c3ccccc23)cc1S(=O)(=O)N1CCN(C)CC1,·,-8,·,·,·,0,·
COCC(=O)Nc1ccc2c(c1)C(=O)N(C)C[C@H](OC)[C@H](C)CN(CCC(F)(F)F)[C@H](C)CO2,1,·,-10,-8,-7,-8,·
C(=C\c1nnc2c3ccccc3ncn12)/c1ccccc1,0,-40,-3,-5,·,·,·
COC(=O)[C@@]1(Sc2ccc(C)cc2)CC(=O)N[C@@H]1c1ccccc1,-5,·,-7,-7,2,·,·
CC(C)C[C@H]1CNC(=S)N1CC1CCCN1C[C@H](Cc1ccccc1)N1C[C@H](Cc2ccc(O)cc2)N(CC2CCCCCC2)C1=S (stereo partly drawn),4,57*,-14,-4,-6,1,7
C[C@H](CO)N1C[C@H](C)[C@@H](CN(C)C(=O)Cc2ccccn2)Oc2ncc(C#CC3CC3)cc2C1=O,-2,·,-17,-1,7,-3,·
CNc1c(NS(=O)(=O)c2ccc(OC)cc2)c(=O)oc2ccccc12,1,31*,-17,7,-4,-8,-5
Cc1ccc(C(=O)NC2CCCCN(C)C2=O)cc1 (stereo not drawn),·,·,-28,14,7,·,·
CN(C)CCN(C(=O)c1cccs1)c1nc2cc3c(cc2s1)OCCO3,6,15,28,14,17,31,·
O=C(N/N=C/c1ccccn1)c1cc(-c2ccc3ccccc3c2)n[nH]1,1,19*,-2,1,-3,·,3
Cc1ccccc1C(=O)Nc1nnc(CC(=O)N/N=C/c2ccncc2)s1,1,38*,-10,1,-2,-1,0
O=c1[nH]cnc2c1sc1nc(C(F)F)cc(-c3ccccc3)c12,2,32*,-13,1,-5,-5,4
O=C(NNC(=O)c1sc2ccccc2c1Cl)Nc1ccc(Cl)cc1,·,19*,-10,·,-3,12,1
COc1ccc(-c2cc3c(=O)n(CC(=O)Nc4cccc(Cl)c4)ncn3n2)cc1,-2,42*,-4,-5,7,·,2
SMILES,MLL AF4-AF9 inh,dFosB act-1,RAD52 anneal inh,DENV2 CPE rescue,GSIS activator,RAD54 branch,dFosB act-2
COc1ccc(S(=O)(=O)N(C)C[C@H]2Oc3c(NC(=O)Nc4ccc(F)cc4)cccc3C(=O)N([C@@H](C)CO)C[C@H]2C)cc1,4,·,16,3,-41,·,·
COc1ccccc1Cn1c(=S)[nH]c2cc(C(=O)NCc3cccnc3)ccc2c1=O,-1,8,2,-4,-6,2,·
O=C(CSc1nnc(-c2ccc(Br)cc2)o1)Nc1cccc2ccccc12,2,30*,-1,-8,-1,4,0
COc1cccc(C(=O)Nc2ccc3c(c2)OC[C@@H](C)NC[C@@H](C)[C@@H](OC)CN(C)C3=O)c1,-2,·,-5,0,8,8,·
C(=N\Nc1nc2ccccc2[nH]1)/c1ccccn1,14,-1,-22,1,4,·,·
Cc1ccccc1NC(=O)Cc1nc(COC(=O)c2cc([N+](=O)[O-])ccc2N)cs1,2,27*,-18,2,9,-8,-7
CC=Cc1ccc2n(c1=O)C[C@H]1[C@H](CO)[C@@H](C(=O)N3CCCCC3)[C@@H]2N1CC1CCCC1 (mixture of isomers),2,·,5,-7,-6,-5,·
O=C(Cc1csc(Nc2nc(=S)[nH]c3ccccc23)n1)NCCCN1CCN(c2ccccc2F)CC1,-1,20*,-41,-6,-3,4,3
CO[C@@H]1CN(C)C(=O)c2cc(NC(=O)C3CCC3)ccc2OC[C@@H](C)N(Cc2cccnc2)C[C@@H]1C,-1,·,1,-3,7,-2,·
CC(C)CC#Cc1cnc2c(c1)C(=O)N([C@@H](C)CO)C[C@@H](C)[C@H](CN(C)Cc1ccccc1)O2,4,·,15,6,-18,2,·
O=C(C[C@H]1CC[C@@H]2[C@H](COC[C@@H](O)CN2Cc2cccc(Cl)c2)O1)N1CCCCC1,-3,·,-15,0,-1,2,·
Cc1noc(C)c1NC(=O)Nc1ccc2c(c1)C(=O)N([C@@H](C)CO)C[C@@H](C)[C@@H](CN(C)S(=O)(=O)c1cn(C)cn1)O2,-2,·,3,1,10,-5,·
Clc1ccc(Cn2cc(/C=N/n3cnnc3)c3ccccc32)c(Cl)c1,·,25*,·,·,·,·,3
O=C(Cc1ccccn1)NCC[C@H]1CC[C@H](NC(=O)c2ccccc2F)[C@@H](CO)O1,-1,·,-31,14,8,-6,·
O=C(Nc1ccc2nc3ccccc3nc2c1)c1ccc(Br)cc1,·,32*,·,·,31,-4,-2
C=CCn1c(=O)c2ccc(C(=O)NCc3ccccc3)cc2n(Cc2cccc(Cl)c2)c1=O,-2,42*,0,-4,·,5,0
COc1ccc(OC)c(NC(=O)COc2ccc(Br)cc2)c1,1,-3,8,-6,-6,-2,·
COc1cccc(NC(=O)Nc2nnc(Cc3ccc(F)cc3)s2)c1,-8,29*,4,3,-6,1,-1
O=C(Nc1nnc(C2CC2)s1)c1cccc(S(=O)(=O)N2CCc3ccccc32)c1,·,51*,·,·,-4,-6,1
CN1CCN(c2nc(Nc3ccc(F)cc3)nc(Nc3ccc(F)cc3)n2)CC1,18,40*,6,-6,-9,12,-2
